# Screen size: about 290,000 compounds; about 3,000 (1%) were called active. The list comes from a sample in which actives are over-represented; it also holds similar structures and randomly drawn compounds. A number with no mark means an inactive call. No stated cut-off is given here; in the data, active means inhibition mostly above about 36% (no sharp cut-off); inactive means mostly below about 34%.
# Assay: inhibition of NOD1-driven NF-kB reporter – cell-based, luminescence, uHTS, primary screen (AID 1578);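 further: HEK-293T reporter cells stimulated with the NOD1 agonist gamma-tri-DAP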
# Settings: NOD1-driven NF-kB luciferase reporter cells, at 4 µM, hits give high values
row,SMILES,inhibition
1,CCOc1ccccc1NC(=S)N(CCCN1CCOCC1)Cc1cn(C)c2ccccc12,-4.6%
2,COCCN(Cc1cc2cc(C)ccc2n2nnnc12)C(=S)Nc1ccc(C)cc1,10.5%
3,Cn1ccnc1C(=O)c1ccc(N)cc1,-32.6%
4,CN(C)CCNC(=O)/C(=C/c1ccc(-c2ccc(Cl)cc2)o1)NC(=O)c1ccccc1,-19.3%
5,O=C(Nc1ccc(S(=O)(=O)Nc2nccs2)cc1)c1ccc(F)cc1,-13.9%
6,c1ccc2c(CCNc3ncnc4nc[nH]c34)cccc2c1,62% (active)
7,Cc1cc(C)c(C#N)c(SCC(=O)N2CCCCC2)n1,-5.5%
8,O=C(CSCC(=O)NC1CC1)Nc1ccc2ccccc2c1,-5.8%
9,Cc1cc(C(C)(C)C)ccc1OCCCCN1CCCC1,-74.5%
10,CCc1cc(=O)oc2cc(C)cc(OCC(C)=O)c12,-8.5%
11,CCOc1ccc(N/C(=N/c2nc(C)cc(C)n2)NC(C)=O)cc1,-12%
12,Cc1[nH][nH]c(=O)c1C(c1c(C)[nH][nH]c1=O)c1cn(Cc2ccccc2Cl)c2ccccc12,83.9% (active)
13,O=C(CN1CC[n+]2c(-c3cccs3)csc21)c1ccc(-c2ccccc2)cc1,56.9% (active)
14,O=c1cc(C(F)F)oc2c1ccc1ccccc12,27.3%
15,COc1ccc(-c2csc(-c3[nH]cnc3N)n2)cc1,-36.1%
16,COc1ccc(C(=O)NC(=S)Nc2ccc(CN3CCOCC3)cc2)cc1,-0.3%
17,CC1CC(C)(C)Nc2ccc(N=O)cc21 (stereo not given),41.9% (active)
18,O=C(Nc1ccccc1)C1COc2ccccc2O1 (stereo not given),-21.9%
19,COc1ccc(-n2c(C)cc(/C=C3/SC(=O)N(CC(=O)N4CCOCC4)C3=O)c2C)cc1,-15%
20,Nc1nccnc1C(=O)OCC(=O)NNC(=O)c1ccccc1,-27.6%

row,SMILES,inhibition
1,Cc1ccc(NC(=O)c2ccc(OC(=O)C(C)Oc3ccc(Cl)cc3C)cc2)cc1 (stereo not given),-12.4%
2,COc1ccccc1NC(=O)Nc1cnccn1,111% (active)
3,Cc1nn(C)c(Cl)c1NC(=O)OCc1ccc(Cl)cc1Cl,68.3% (active)
4,Cc1ccc2oc(C(=O)N(CCO)Cc3ccccc3)c(C)c2c1,-6.1%
5,CCN1CCN(Cc2ccc(NC(=O)c3ccc(C)c(NC(=O)c4cc(-c5ccc(Br)cc5)n[nH]4)c3)cc2C(F)(F)F)CC1,-4.1%
6,N#Cc1ccc(-c2nc3ccccc3nc2-c2ccccc2)cc1C#N,1.3%
7,COc1ccc(S(=O)(=O)N(C)CC(=O)N2CCCC2)cc1OC,-5.3%
8,Cc1nn(-c2ccc(Cl)c(Cl)c2)c(C)c1C(=O)O,-17.4%
9,CN1CCN(CCCNc2c(C=O)c(=O)[nH]c3ccccc23)CC1,-5.5%
10,COc1cc(NC(=O)CN2CCN(c3ccccc3F)CC2)cc(OC)c1,-13.5%
11,Cc1ccc(N2CC(C(=O)N3CCCc4ccccc43)CC2=O)cc1 (stereo not given),-10.4%
12,Cc1ccc(S(=O)(=O)NC2CC2)s1,45.4% (active)
13,CCOC(=O)c1c(CN2CCOCC2)n(-c2ccccc2)c2cc(Br)c(OC)cc12,30.8%
14,CCCC1S/C(=N/N=C/c2ccc(C)cc2)N(Cc2ccc(OC)cc2)C1=O (stereo not given),39.2%
15,c1ccc(-c2nnsc2Sc2ccccn2)cc1,-52.7%
16,FC(F)(F)c1cc(Oc2ccc(Cl)cc2)ncc1-c1nnc(-c2ccc(Cl)cc2)o1,-6.5%
17,O=C(COC(=O)c1cccc(O)c1)NCc1ccc2c(c1)OCO2,-14.3%
18,CC(C)N1C(=O)S/C(=C/c2ccc(Sc3nc4ccccc4[nH]3)o2)C1=O,50.1%
19,COc1ccc(NC(=O)CSc2nnc(Cc3cccn3C)n2-c2ccc(OC)cc2)cc1,0.1%
20,CCCNC(=O)c1ccc(N2CCC3(CC2)CC(c2ccccc2)=NO3)c(NC(=O)c2cccc(C)c2)c1,43.2%

row,SMILES,inhibition
1,Cc1cc(OCCCCn2ccnc2)cc(C)c1Cl,-18.7%
2,Clc1ccc(CSc2nnc(-c3ccc4c(c3)OCO4)o2)cc1,-7.9%
3,O=C(NCCc1ccccc1)C(=O)NCC1OCCN1S(=O)(=O)c1ccc(Cl)cc1 (stereo not given),-1.1%
4,CCCCCCCN(C(=O)CCl)c1cccc(C)c1,57.4% (active)
5,O=[N+]([O-])c1cc(CN2CCOCC2)c2cccnc2c1O,51.3% (active)
6,Cc1ccc(S(=O)(=O)NC(CC(=O)O)c2cccs2)cc1 (stereo not given),-21.8%
7,Cc1ccccc1-n1c(=O)cc(NCc2ccc3c(c2)OCO3)[nH]c1=O,-1.9%
8,C=CCN=c1scc(-c2ccc3c(c2)NC(=O)CO3)n1/N=C(\C)c1ccccn1,50.6% (active)
9,CCC(=O)N1N=C(c2cccs2)CC1c1ccc(C)cc1 (stereo not given),1.5%
10,N#CC(c1nc2ccccc2nc1N1CCCC1)S(=O)(=O)c1ccccc1 (stereo not given),10.2%
11,CC(C)Nc1nnc(SCC(=O)Nc2ccc(F)cc2)s1,-8.4%
12,Cc1ccc(C(=O)COC(=O)CN2C(=O)C3C4CC(C(Br)C4Br)C3C2=O)cc1 (stereo not given),-29.5%
13,O=C(CCl)c1ccc2c(c1)CCN2C(=O)C1CCCCC1,13%
14,CC(C)C1CC(c2ccccc2)(C(CN)CO)CCO1 (stereo not given),-22.3%
15,CCN(CC)S(=O)(=O)c1cc([N+](=O)[O-])ccc1NNC(=O)Nc1ccc(F)cc1,2%
16,Cc1ccc(-c2onc3ccc(Cl)cc23)cc1,-3.6%
17,CCCCNC(=S)N(C)/N=C/c1ccccc1F,12.5%
18,CCOc1ccc(N2CC(C(=O)Nc3nnc(C4CCCCC4)s3)CC2=O)cc1 (stereo not given),-28.2%
19,CCNC(=S)N/N=C/c1cn(Cc2ccc(F)cc2)c2ccccc12,10.8%
20,COc1cccc(-c2nc(CS(=O)CC(=O)NCc3ccccc3)c(C)o2)c1 (stereo not given),-4.3%

# Source: PubChem BioAssay AID1578 (Sanford-Burnham Center for Chemical Genomics, 2009)
